According to PubChem BioAssay (NCATS):
Inconclusive results are not listed. Entries that show only a call come without a potency. Activity calls are given as the source filed them. The call rests on the fitted dose curve; in most records, active means well fitted inhibition curve with a large enough effect; inconclusive means small, poorly fitted or top-dose-only effect; inactive means flat fitted curve, though single readings scatter.

Columns and labels:
Test in all cases: qHTS profiling for inhibitors of Plasmodium falciparum proliferation (AID 504749); further: nearly all actives have a fitted effect of over 60% in size
Conditions in all cases: P. falciparum in erythrocytes, SYBR Green DNA, 72 h; series mostly up to 28.7 µM
3D7 = test system: 3D7
Method in brief: (§1)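 Readout was DNA-dye fluorescence from lysed cultures, ex 485/em 535 nm. Parasitized red cells had grown 72 h with compound; data scaled between 0.29 uM artemisinin and DMSO wells and corrected using vehicle-only plates.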

AA1029 = test system: AA1029
Method in brief: as §1

ATS95 = test system: ATS95
Method in brief: as §1

C2A = test system: C2A
Method in brief: as §1

CP185 = test system: CP185
Method in brief: as §1

CP237 = test system: CP237
Method in brief: as §1

CP238 = test system: CP238
Method in brief: as §1

CP247 = test system: CP247
Method in brief: as §1

CP265 = test system: CP265
Method in brief: as §1

CP286 = test system: CP286
Method in brief: as §1

DFO2036 = test system: DFO2036
Method in brief: as §1

Dd2 = test system: Dd2
Method in brief: as §1

ECU = test system: ECU
Method in brief: as §1

FAB9 = test system: FAB9
Method in brief: as §1

HB3 = test system: HB3
Method in brief: as §1

P93_24 = test system: P93_24
Method in brief: as §1

P94_40 = test system: P94_40
Method in brief: as §1

PAD = test system: PAD
Method in brief: as §1

PC49 = test system: PC49
Method in brief: as §1

TAB109 = test system: TAB109
Method in brief: as §1
Potency means the concentration at half of the fitted maximal effect.

Structure (SMILES)	Potency (3D7)	Potency (AA1029)	Potency (ATS95)	Potency (C2A)	Potency (CP185)	Potency (CP237)	Potency (CP238)	Potency (CP247)	Potency (CP265)	Potency (CP286)	Potency (DFO2036)	Potency (Dd2)	Potency (ECU)	Potency (FAB9)	Potency (HB3)	Potency (P93_24)	Potency (P94_40)	Potency (PAD)	Potency (PC49)	Potency (TAB109)
NC1=NC(S)C2N=CN=C2N1 (stereo not given)	inactive	inactive	inactive	inactive	inactive	inactive	inactive	inactive	inactive	inactive	inactive	inactive	inactive	inactive	inactive	inactive	inactive	inactive	inactive	inactive
CO[C@@H]1[C@@H](OC2OC(C)C(OC3CC(C)(O)C(OC(=O)CC(C)C)C(C)O3)C(N(C)C)C2O)[C@@H](CC=O)C[C@@H](C)C(=O)/C=C\C2O[C@H]2C[C@@H](C)OC(=O)C[C@H]1OC(C)=O (stereo not given in full)	11.2 µM (active)	5.01 µM (active)	11.2 µM (active)	10 µM (active)	7.94 µM (active)	10 µM (active)	10 µM (active)	11.2 µM (active)	11.2 µM (active)	4.47 µM (active)	10 µM (active)	0.891 µM (active)	8.91 µM (active)	inactive	11.2 µM (active)	8.91 µM (active)	8.91 µM (active)	11.2 µM (active)	inactive	3.98 µM (active)
S=C1NC=NC2N=CNC12 (stereo not given)	inactive	inactive	inactive	inactive	inactive	inactive	inactive	inactive	inactive	inactive	inactive	inactive	inactive	inactive	inactive	inactive	inactive	inactive	inactive	inactive
